As usually defined, the inhibition is the change of the read-out against control, counted positive when it falls.

Test [1] has as its target T1, Inhibitor of nuclear factor kappa-B kinase subunit epsilon (Homo sapiens) (UniProt Q14164).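 Note: reported values are averaged percent inhibition figures against human IKKε.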
T1 sequence (whole entry): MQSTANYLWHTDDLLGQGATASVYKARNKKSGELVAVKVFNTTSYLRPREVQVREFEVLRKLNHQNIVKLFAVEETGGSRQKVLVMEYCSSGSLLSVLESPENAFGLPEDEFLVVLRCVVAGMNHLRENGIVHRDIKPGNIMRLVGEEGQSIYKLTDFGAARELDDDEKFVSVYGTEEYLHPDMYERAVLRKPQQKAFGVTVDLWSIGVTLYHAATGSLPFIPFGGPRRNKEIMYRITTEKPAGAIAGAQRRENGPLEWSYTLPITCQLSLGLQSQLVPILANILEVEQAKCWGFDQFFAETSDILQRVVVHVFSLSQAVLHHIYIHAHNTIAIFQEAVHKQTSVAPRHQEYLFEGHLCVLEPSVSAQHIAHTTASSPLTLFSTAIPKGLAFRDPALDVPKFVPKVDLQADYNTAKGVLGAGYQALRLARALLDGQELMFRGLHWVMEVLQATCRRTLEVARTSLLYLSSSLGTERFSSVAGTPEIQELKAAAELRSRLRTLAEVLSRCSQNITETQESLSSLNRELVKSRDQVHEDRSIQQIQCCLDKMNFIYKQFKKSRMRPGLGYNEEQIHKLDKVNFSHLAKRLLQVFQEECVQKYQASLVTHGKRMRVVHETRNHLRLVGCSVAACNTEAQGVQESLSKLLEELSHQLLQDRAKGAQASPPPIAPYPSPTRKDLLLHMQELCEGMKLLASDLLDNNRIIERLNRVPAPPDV
The following applies: at 1 µM.

Test [2] addresses T2, Serine/threonine-protein kinase Nek1 (Homo sapiens) (UniProt Q96PY6).
T2 sequence (whole entry): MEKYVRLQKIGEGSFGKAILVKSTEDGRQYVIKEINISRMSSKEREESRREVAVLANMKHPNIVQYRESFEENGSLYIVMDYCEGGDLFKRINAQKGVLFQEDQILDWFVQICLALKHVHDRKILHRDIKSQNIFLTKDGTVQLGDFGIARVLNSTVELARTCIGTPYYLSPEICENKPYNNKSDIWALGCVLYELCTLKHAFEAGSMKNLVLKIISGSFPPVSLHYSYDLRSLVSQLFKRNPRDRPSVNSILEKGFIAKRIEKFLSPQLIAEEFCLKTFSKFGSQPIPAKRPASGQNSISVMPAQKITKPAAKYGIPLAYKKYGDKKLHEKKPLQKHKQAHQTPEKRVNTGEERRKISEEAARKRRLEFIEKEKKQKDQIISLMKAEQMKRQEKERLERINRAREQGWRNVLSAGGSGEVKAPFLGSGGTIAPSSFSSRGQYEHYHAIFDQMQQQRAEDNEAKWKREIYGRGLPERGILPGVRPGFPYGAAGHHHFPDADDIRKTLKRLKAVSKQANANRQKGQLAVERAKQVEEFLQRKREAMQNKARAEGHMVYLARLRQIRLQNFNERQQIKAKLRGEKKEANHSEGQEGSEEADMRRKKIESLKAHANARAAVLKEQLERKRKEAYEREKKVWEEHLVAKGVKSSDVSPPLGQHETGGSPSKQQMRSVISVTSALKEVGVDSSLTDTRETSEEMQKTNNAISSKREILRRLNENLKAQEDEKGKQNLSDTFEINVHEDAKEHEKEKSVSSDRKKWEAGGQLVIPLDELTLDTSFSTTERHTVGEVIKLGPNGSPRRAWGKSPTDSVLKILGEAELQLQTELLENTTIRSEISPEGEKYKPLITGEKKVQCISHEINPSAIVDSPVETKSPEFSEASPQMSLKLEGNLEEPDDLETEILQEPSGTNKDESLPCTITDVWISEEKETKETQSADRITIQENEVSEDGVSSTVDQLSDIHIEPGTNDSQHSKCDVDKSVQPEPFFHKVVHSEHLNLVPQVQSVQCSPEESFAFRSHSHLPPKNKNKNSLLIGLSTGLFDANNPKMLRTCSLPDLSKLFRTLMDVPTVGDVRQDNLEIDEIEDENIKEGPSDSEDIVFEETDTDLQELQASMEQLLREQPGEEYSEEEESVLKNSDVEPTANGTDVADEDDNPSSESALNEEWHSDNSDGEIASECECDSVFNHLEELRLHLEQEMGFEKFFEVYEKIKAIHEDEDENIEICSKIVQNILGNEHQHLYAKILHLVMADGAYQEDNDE
Particulars: at 0.1 µM.

For test [3], the target named is T2, Serine/threonine-protein kinase Nek1 (Homo sapiens). The following applies: at 1 µM.
In test [4] the target is T3, Serine/threonine-protein kinase Nek2 (Homo sapiens) (UniProt P51955).
T3 sequence (whole entry): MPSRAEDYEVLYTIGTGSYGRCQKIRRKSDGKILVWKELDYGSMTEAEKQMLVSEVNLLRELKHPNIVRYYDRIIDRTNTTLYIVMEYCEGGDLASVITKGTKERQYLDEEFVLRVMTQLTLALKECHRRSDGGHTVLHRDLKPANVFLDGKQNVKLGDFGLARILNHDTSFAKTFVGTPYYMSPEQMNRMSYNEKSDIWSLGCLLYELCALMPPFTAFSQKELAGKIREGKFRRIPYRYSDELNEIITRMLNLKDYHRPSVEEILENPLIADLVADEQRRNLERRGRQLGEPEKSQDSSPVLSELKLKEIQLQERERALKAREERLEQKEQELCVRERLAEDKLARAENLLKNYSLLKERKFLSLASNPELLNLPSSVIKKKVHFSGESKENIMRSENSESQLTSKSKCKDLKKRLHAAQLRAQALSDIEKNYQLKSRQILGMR
The following applies: at 0.1 µM.

For test [5], the target named is T3, Serine/threonine-protein kinase Nek2 (Homo sapiens). Particulars: at 1 µM.
In test [6] the target is Serine/threonine-protein kinase Nek6 (Homo sapiens) (UniProt Q9HC98). The following applies: at 0.1 µM.
Chain of Serine/threonine-protein kinase Nek6 (Homo sapiens) (Q9HC98 whole entry): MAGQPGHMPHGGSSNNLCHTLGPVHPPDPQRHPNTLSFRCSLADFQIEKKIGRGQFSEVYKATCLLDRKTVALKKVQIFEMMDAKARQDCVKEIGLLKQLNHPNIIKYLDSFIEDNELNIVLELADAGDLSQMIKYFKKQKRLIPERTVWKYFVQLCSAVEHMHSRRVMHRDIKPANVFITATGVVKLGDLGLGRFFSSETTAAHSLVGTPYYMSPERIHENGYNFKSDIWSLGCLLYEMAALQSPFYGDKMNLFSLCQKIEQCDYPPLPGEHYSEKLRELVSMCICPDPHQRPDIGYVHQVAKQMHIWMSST
For test [7] the target is unchanged. The following applies: at 1 µM.
Test [8] deals with Serine/threonine-protein kinase Nek7 (Homo sapiens) (UniProt Q8TDX7). The following applies: at 0.1 µM.
Chain of Serine/threonine-protein kinase Nek7 (Homo sapiens) (Q8TDX7 whole entry, looked up): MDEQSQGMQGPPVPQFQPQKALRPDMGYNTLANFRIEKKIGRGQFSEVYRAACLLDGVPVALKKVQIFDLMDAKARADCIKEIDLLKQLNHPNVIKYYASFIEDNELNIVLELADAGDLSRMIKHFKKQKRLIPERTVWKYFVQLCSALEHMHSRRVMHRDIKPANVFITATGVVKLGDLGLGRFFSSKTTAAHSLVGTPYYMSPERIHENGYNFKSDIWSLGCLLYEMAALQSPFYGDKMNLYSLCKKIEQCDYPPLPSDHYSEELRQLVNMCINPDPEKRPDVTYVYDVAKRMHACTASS
Test [9] has the same target. Particulars: at 1 µM.
Test [10] concerns the target T4, Serine/threonine-protein kinase Nek9 (Homo sapiens) (UniProt Q8TD19).
T4 sequence (whole entry): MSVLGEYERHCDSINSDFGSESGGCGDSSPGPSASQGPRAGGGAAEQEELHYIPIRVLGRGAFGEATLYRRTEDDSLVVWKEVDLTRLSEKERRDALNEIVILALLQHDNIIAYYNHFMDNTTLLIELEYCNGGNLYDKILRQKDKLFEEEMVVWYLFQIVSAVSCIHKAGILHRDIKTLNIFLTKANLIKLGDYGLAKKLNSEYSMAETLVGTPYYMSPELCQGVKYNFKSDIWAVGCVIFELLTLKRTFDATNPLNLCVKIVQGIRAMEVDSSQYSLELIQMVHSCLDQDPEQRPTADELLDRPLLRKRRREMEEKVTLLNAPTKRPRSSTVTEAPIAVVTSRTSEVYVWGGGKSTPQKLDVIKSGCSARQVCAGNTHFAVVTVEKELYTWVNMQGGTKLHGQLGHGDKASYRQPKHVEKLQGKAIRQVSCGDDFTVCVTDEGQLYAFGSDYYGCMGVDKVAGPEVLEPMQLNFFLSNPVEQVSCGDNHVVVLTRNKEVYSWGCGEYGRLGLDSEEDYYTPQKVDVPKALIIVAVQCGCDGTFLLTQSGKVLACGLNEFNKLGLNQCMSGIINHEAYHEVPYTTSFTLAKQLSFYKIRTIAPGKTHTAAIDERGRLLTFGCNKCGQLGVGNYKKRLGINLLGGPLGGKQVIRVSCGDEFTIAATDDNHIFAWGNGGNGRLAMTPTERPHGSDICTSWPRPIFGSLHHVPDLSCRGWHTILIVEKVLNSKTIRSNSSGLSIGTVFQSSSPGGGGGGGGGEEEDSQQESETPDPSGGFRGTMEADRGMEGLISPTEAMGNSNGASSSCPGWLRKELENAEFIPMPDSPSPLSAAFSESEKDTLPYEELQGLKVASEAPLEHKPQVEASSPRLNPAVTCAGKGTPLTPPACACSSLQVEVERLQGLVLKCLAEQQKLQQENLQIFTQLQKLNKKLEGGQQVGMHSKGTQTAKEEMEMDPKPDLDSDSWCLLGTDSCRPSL
The following applies: at 0.1 µM.

The target of test [11] is T4, Serine/threonine-protein kinase Nek9 (Homo sapiens). Particulars: at 1 µM.
In test [12] the target is Serine/threonine-protein kinase PLK1 (Homo sapiens) (UniProt P53350). Particulars: at 0.1 µM.
Chain of Serine/threonine-protein kinase PLK1 (Homo sapiens) (P53350 whole entry): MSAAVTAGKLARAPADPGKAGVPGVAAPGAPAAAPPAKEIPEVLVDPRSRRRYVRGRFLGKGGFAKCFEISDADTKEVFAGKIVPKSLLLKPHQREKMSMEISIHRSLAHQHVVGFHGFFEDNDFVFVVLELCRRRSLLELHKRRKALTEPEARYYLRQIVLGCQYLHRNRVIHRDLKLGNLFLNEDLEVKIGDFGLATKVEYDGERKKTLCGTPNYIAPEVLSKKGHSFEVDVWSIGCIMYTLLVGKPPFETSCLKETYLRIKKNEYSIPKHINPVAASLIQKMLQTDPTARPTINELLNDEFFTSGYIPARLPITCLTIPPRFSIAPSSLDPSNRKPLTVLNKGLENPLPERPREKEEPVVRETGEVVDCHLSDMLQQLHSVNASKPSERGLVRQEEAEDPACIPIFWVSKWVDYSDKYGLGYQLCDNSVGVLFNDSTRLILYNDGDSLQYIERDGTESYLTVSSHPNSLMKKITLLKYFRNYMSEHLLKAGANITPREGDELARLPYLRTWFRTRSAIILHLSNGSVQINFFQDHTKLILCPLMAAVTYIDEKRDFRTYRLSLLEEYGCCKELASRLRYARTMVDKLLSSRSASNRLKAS
For test [13] the target is unchanged. The following applies: at 1 µM.
In test [14] the target is T5, Dual specificity protein kinase TTK (Homo sapiens) (UniProt P33981).
T5 sequence (whole entry): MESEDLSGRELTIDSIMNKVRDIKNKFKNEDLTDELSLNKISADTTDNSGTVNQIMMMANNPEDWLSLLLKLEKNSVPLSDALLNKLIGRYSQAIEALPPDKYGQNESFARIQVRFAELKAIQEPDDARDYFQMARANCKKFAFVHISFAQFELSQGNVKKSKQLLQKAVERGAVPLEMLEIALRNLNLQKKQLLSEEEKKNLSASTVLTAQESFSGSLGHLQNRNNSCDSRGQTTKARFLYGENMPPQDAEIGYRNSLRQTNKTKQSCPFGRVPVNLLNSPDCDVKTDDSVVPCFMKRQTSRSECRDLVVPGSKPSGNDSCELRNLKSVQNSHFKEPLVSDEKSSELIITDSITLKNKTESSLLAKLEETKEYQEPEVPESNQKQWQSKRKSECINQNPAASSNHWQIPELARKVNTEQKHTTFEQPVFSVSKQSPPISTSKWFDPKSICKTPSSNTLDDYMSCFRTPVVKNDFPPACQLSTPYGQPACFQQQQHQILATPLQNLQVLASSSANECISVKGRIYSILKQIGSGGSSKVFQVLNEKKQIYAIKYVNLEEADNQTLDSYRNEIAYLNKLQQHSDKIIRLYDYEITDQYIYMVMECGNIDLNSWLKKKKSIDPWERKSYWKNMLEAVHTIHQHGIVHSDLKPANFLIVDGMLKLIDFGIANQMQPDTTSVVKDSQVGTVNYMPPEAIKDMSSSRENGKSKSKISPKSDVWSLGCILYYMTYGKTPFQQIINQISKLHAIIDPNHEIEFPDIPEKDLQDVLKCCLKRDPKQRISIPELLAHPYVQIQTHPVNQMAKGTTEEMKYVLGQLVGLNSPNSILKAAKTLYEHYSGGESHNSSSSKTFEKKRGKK
Particulars: at 0.1 µM.

Test [15] deals with T6, Receptor-type tyrosine-protein kinase FLT3 (Homo sapiens), P36888 [D835Y].
T6 sequence (whole entry): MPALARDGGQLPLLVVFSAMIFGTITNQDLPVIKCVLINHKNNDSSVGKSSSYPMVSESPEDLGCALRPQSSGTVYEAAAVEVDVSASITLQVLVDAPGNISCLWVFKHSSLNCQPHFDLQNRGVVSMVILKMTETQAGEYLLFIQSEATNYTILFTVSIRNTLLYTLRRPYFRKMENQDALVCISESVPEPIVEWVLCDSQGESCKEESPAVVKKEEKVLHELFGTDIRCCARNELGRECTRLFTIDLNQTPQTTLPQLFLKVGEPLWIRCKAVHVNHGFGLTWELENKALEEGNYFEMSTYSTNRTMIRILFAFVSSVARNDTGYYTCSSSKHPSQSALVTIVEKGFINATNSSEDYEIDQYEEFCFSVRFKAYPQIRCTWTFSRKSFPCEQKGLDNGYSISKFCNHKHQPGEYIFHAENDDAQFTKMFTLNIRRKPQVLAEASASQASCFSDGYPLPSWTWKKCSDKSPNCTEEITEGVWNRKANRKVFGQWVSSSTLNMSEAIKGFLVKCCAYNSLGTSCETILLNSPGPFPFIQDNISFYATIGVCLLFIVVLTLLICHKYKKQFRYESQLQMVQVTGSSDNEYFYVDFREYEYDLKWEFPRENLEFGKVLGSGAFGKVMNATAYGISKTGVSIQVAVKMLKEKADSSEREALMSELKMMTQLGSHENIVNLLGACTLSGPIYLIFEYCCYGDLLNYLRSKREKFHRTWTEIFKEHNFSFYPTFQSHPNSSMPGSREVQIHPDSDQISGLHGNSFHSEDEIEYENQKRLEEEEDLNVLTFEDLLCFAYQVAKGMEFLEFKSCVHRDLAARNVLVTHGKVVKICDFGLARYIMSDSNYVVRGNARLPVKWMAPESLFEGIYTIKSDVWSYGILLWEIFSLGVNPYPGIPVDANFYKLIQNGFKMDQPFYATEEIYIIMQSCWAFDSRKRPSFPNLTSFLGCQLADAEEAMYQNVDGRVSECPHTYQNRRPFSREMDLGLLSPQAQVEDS
Particulars: at 1 µM.

Test [16] has as its target Vascular endothelial growth factor receptor 3 (Homo sapiens) (UniProt P35916). Particulars: at 0.1 µM.
Test [17] has the same target. The following applies: at 1 µM.
Test [18] deals with Macrophage colony-stimulating factor 1 receptor (Homo sapiens) (UniProt P07333). Particulars: at 0.1 µM.
Chain of Macrophage colony-stimulating factor 1 receptor (Homo sapiens) (P07333 whole entry): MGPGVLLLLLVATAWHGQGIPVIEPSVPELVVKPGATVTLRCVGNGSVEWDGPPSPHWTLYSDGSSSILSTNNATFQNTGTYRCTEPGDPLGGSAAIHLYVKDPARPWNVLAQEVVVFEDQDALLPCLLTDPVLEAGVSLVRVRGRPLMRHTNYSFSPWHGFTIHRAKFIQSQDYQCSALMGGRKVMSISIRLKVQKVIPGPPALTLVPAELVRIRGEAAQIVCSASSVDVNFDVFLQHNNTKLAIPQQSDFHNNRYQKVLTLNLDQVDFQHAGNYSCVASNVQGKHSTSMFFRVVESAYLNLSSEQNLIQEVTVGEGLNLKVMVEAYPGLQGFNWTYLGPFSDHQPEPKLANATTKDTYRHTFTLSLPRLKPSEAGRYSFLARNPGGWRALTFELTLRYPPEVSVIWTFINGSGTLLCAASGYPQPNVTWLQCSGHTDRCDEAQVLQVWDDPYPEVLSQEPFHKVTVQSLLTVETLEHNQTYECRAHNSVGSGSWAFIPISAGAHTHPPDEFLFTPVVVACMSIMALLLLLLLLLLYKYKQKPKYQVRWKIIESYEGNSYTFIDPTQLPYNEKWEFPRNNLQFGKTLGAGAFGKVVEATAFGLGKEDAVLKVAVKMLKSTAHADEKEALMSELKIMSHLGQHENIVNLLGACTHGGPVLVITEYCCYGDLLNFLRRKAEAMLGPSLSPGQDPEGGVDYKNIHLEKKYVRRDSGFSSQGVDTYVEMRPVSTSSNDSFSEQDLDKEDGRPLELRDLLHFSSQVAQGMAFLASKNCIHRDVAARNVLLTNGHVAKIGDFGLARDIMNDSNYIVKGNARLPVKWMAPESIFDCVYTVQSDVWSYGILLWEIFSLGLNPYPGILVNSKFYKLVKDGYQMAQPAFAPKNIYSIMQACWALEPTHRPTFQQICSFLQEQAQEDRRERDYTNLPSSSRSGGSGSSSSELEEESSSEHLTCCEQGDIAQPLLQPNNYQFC
Test [19] shares this target. Particulars: at 1 µM.
For test [20], the target named is Tyrosine-protein kinase Fyn (Homo sapiens) (UniProt P06241). The following applies: at 0.1 µM.
Chain of Tyrosine-protein kinase Fyn (Homo sapiens) (P06241 2-537 limits assumed): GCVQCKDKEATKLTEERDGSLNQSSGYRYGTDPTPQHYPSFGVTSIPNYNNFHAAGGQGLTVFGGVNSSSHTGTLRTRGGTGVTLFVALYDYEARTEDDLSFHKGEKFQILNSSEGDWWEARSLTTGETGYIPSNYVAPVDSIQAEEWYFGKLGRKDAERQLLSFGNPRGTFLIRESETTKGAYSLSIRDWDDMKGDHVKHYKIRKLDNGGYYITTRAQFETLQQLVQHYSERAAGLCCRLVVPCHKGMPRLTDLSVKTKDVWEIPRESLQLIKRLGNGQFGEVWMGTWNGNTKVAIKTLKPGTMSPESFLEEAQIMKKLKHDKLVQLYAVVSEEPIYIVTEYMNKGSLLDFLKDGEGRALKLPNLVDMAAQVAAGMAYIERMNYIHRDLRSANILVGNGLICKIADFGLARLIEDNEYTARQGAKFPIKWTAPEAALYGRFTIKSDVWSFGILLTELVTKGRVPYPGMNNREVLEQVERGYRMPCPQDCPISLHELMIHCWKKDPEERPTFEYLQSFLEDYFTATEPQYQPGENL

Each structure is given as a SMILES string.

Chain of Vascular endothelial growth factor receptor 3 (Homo sapiens) (P35916 whole entry): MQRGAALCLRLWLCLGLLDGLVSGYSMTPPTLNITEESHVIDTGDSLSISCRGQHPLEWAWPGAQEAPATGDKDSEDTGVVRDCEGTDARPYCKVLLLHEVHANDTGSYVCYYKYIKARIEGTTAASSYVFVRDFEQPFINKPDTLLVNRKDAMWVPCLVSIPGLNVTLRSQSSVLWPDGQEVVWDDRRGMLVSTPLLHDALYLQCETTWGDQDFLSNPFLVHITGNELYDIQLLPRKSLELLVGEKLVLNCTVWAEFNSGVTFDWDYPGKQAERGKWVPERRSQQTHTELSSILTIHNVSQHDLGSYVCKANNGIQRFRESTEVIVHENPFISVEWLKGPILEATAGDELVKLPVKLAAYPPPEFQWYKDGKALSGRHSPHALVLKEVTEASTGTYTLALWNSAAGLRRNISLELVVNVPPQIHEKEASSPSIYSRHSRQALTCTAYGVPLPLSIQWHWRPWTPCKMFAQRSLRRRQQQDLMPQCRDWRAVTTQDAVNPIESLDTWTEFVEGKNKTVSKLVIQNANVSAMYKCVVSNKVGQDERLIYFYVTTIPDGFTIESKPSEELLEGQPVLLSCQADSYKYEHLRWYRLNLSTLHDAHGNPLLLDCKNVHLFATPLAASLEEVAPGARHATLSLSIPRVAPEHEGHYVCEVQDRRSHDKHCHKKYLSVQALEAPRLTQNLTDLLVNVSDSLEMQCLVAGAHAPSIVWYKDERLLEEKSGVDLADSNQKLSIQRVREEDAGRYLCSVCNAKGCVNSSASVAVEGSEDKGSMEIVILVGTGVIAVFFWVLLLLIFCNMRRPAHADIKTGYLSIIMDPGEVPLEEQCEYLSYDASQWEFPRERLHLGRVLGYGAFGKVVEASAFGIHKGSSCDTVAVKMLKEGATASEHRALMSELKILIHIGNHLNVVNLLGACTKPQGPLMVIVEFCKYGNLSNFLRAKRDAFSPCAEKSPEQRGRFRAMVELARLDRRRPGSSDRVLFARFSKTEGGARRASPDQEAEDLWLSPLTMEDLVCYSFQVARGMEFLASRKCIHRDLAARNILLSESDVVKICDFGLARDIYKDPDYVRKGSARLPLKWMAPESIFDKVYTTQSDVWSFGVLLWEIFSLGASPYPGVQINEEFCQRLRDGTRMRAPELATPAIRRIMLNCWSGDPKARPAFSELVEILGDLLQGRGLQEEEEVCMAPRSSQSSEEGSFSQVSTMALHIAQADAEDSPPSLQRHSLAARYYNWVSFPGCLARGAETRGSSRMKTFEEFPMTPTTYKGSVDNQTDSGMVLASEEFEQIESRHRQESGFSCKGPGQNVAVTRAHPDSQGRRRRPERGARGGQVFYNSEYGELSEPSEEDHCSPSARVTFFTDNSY

On to `Cc1cc(O)cc(C)c1/C=C/c1cncc(C(=O)N(C)C)c1`, for which the inhibition was 2.2% in [1]; 2.11% in [2]; 5.18% in test [3]; 2.6% in test [4]; 3.87% in test [5]; 2.43% in test [6]. Besides, the inhibition in test [7] amounted to 0.38%; in test [8], 3.87%; in test [9] it was 4.65%; in test [10] it was 11.4%; in test [11], 4.45%; in test [12], 5.15%. Besides, the inhibition in [13] was found to be 3.62%; in test [14] it was 1.2%; in test [15], 5.04%; in test [16], 4.71%; in [17] it was 3.92%; in test [18] it was 1.52%. Besides, the inhibition in test [19] was 5.32%; in test [20] it was 3.23%.

Turning to `CN(c1ccc(NC(=O)Nc2ccc(OC(F)(F)F)cc2)cc1)c1ccnc(Nc2cccc(S(N)(=O)=O)c2)n1`, the inhibition in test [1] amounted to 7.75%; in test [2], 0.8%; in [3] it was 2.63%; in test [4], 2.68%; in test [5], 3.03%; in [6] it was 1.81%. Further, the inhibition was 0.14% in test [7]; 1.37% in test [8]; -1.48% in [9]; 2.65% in [10]; 17.1% in [11]; 2.14% in test [12]. The inhibition was -0.02% in [13]; 4.18% in test [14]; 43.2% in test [15]; 37.5% in test [16]; 90.1% in [17]; 42.6% in test [18]. The inhibition in test [19] is 86.1%; in test [20], 8.93%.
